Each structure is given as a SMILES string. The panel holds about 83,000 compounds, 20% with a hit somewhere; the sample as a whole holds those more often.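 Values shown are percent growth following 48 h exposure of cells in 96-well plates to a single concentration of compound; below 10 was considered active.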 Values without a mark were called inactive. The source made the active and inactive calls.

Consider 40 molecules from PubChem BioAssay (NCI).

The test system of the assay is HL-60(TB) leukemia. Briefly: NCI-60 one-dose screen, 48 h (100 = growth as untreated, 0 = no growth, -100 = all killed). The conditions noted are these: 10 µM unless noted.
As to `C/C(=C\c1csc(C)n1)[C@@H]1C[C@@H]2O[C@]2(C)CCC[C@H](C)[C@H](O)[C@@H](C)C(=O)C(C)(C)[C@@H](O)CC(=O)N1`, the growth was 0.771% (active).
As to `COc1ccc2c(ccc[n+]2C)c1`, the growth is 132%.
Next, `COc1cnc2c(c1)C(=O)c1c-2n(CCCNC(C)C)c(=O)c2cc([N+](=O)[O-])ccc12`: -65% (active); `CCCCCCCCCCCCCCCC[N+](C)(CCO)Cc1cnc[nH]1` (stereo not given): -80.6% (active).
Next, `C#Cc1cccc(Nc2ncnc3cc4c(cc23)OCCOCCOCCO4)c1`: 88.1%.
Consider `CC(=O)OC[C@]12CC[C@@H]([C@@H](C)c3nnc(-c4ccncc4)o3)[C@@H]1[C@H]1CC[C@@H]3[C@@]4(C)CC[C@H](OC(C)=O)C(C)(C)[C@@H]4CC[C@@]3(C)[C@]1(C)CC2`, for which the growth is 61.1%.
Next, `COc1cc(CCCO)c(OC)c(OC)c1OC`: 98.4%; `CSC1=Nc2c(c(C)c(-c3ccccc3)n2CCCN2CCCCC2)C2=NC(=O)C[C@H](C)N12`: -33.2% (active).
Turning to `CC1CCCCC[N+]12CCCC2` (stereo not given), the growth was 102%.
The result for `O=C(Nc1cccc(-n2cc(-c3ccncc3)c(-c3cc(O)cc(Cl)c3)n2)c1)c1cc(C(F)(F)F)cc(C(F)(F)F)c1` reads 21.4%; that for `COC(=O)CC[C@@H]1O[C@@H](c2ccc(F)cc2)[C@@H](O)[C@H]1O`, 113%; that for `CC1(C)CC(=O)c2c(ccc(C(=O)C[C@@H](N)CO)c2N)O1`, 35.7%.
Take `CCCCC#Cc1c(/C=C(\CCCC)SCC)n(C)c(=O)[nH]c1=O`: the growth was 92.8%.
Turning to `CC(=O)c1c(C)nc2ccccc2c1/C=C/c1ccc(F)cc1`, the growth is 95.6%.
As to `c1c[nH]c(CNC2CCCCC2)c1`, the growth was 263%.
For `O=C(/C=C/c1cccc(B(O)O)c1)c1cccc(B(O)O)c1`, the growth is -13.8% (active).
The result for `Clc1ccccc1-c1cnn2cc(-c3ccccc3)cnc12` reads 96.2%.
Next, `CC(=O)Nc1ccc(C(=O)COc2cccc(/C=C3\CCc4ccccc4C3=O)c2)cc1`: 89.2%.
For `C#Cc1cccc(Nc2ncnc3cc(NC(=O)CCl)ccc23)c1`, the growth was -41.3% (active).
As for `CNC(=O)c1cc(Oc2ccc(NC(=O)Nc3ccc(Cl)c(SC)c3)c(F)c2)ccn1`, the growth is 45.5%.
Next, `CCCCc1ccc(NC(=O)C(F)(F)F)cc1`: 71.2%; `CCOC(=O)C#Cc1c(CC(=O)OCC)nnn1[C@H]1O[C@@H](CO)[C@@H]2OC(C)(C)O[C@@H]21`: 38%; `O=S(=O)(NCCNc1nccc(-c2c(-c3ccccc3)nc3sccn23)n1)c1ccc(O)cc1`: 68%.
Next, `O=S(=O)(NCCNc1nccc(-c2c(-c3ccc(F)cc3)nc3sccn23)n1)c1ccc2ccccc2c1`: 88.1%.
In the case of `CC(=O)CS(C)(=O)=O`, the growth is 100%.
For the molecule `CC(=O)/C(=C/c1ccccc1)C(=O)CC(C)C`, the growth was 38.8%.
The result for `CN(C)S(=O)(=O)c1cccc(-c2nc3sc4c(c3c(=O)[nH]2)CCCC4)c1` reads 22.3%.
The result for `COc1cc(/C=N/Nc2ncc(-c3cc4cc5c(cc4o3)OCO5)s2)cc(OC)c1OC` reads 14.7%; that for `O=C(O)c1ccc2c(c1Sc1ccccc1)C(=O)c1ccccc1C2=O`, 95.8%.
The result for `NC(N)=N/N=C\c1ccc(OCc2ccccc2)cc1` reads 43.1%; that for `Cc1cc(Cl)ccc1NS(=O)(=O)c1ccc(-c2cnc(C3CC3)o2)cc1`, -36% (active).
Regarding `CCN(CC)Cc1cc(Nc2c3ccc(Cl)cc3nc3ccc(OC)cc23)ccc1O`, the growth is 72.5%.
Next, `COCCn1cc(-c2csc(-c3cn(C)c4ccc(F)cc34)n2)c2cccnc21`: 84.7%; `Oc1ccccc1N=Cc1ccccc1`: 84.2%.
Turning to `CSC[C@H](NC(=O)COc1cccc2cnccc12)C(=O)NC(Cc1ccccc1)C(O)C(=O)N1CSC[C@H]1C(=O)NC(C)(C)C` (stereo not given in full), the growth is 140%.
Regarding `OC(COc1ccccc1)CN1CCN(c2ccc(Cl)cc2)CC1` (stereo not given), the growth is 83.3%.
The result for `O=C(Cn1c[n+](CC(=O)c2ccc(-c3ccccc3)cc2)c2ccccc21)Nc1cccc2cccnc12` reads -37.2% (active); that for `CC(C)(C)C(=O)/C=C/c1ccc([N+](=O)[O-])cc1`, 75.2%.
Turning to `O=C(NCc1cccc(CNC(=O)Nc2nc3ccccc3[nH]2)c1)Nc1nc2ccccc2[nH]1`, the growth was 10.1%.
The result for `O=C(NNc1ccccc1)C1CCCN1` (stereo not given) reads 9.36% (active).
